biological target: T1, GST-Nv-NF-kB (Ser allele) (Nematostella vectensis, UniProt A7UNT2 2-411); assay: protein-binding microarray (PBM); PBM: ~300 nM protein, 6 mM HEPES pH 7.8, 80 mM KCl, 0.5 mM EDTA, 0.5 mM EGTA, 6% glycerol, 35 ng/ul poly-dIdC, 1% milk, 1 h, room temperature; Ap Aiptasia and Nv Nematostella (sea anemones) / Co Capsaspora / Aq Amphimedon (sponge) / Dm Drosophila / Hu human; RHD is the Rel homology domain; high values mean tight binding; settings: dsDNA, one strand shown
T1 sequence: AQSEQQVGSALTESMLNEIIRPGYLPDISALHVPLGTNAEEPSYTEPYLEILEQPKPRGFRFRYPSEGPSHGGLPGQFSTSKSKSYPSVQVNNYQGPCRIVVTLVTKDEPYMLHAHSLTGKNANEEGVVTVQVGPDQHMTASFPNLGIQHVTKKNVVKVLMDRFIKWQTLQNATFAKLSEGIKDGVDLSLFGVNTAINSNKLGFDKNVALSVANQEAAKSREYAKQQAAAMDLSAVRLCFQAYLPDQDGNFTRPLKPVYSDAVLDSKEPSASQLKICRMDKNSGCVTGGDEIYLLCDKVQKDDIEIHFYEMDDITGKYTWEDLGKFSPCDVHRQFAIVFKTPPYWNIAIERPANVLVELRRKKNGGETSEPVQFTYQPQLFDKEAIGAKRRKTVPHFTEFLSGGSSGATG

Sequence | binding signal
CCGATTAACATCAAAATGCCCCCTGATGTTAATCGGGTCTTGATTCGCTTGACGCTGCTG | 4.81 z-score
CCGATTAACATCAGGGGGGTTACTGATGTTAATCGGGTCTTGATTCGCTTGACGCTGCTG | 4.18 z-score
CCGATTAACATCAGGGGGTGGAATGATGTTAATCGGGTCTTGATTCGCTTGACGCTGCTG | 4.75 z-score
CCGATTAACATCAGAAAAATCCCTGATGTTAATCGGGTCTTGATTCGCTTGACGCTGCTG | 5.14 z-score
CCGATTAACATCAGGGGGAACACTGATGTTAATCGGGTCTTGATTCGCTTGACGCTGCTG | 6.37 z-score
CCGATTAACATCAAGGAGTCCCCTGATGTTAATCGGGTCTTGATTCGCTTGACGCTGCTG | 5.36 z-score
CCGATTAACATCAAGCTCTAAGGTGATGTTAATCGGGTCTTGATTCGCTTGACGCTGCTG | 1 z-score
CCGATTAACATCAGGAAAGCCCCTGATGTTAATCGGGTCTTGATTCGCTTGACGCTGCTG | 6.08 z-score
CCGATTAACATCACAGCAGTACCTGATGTTAATCGGGTCTTGATTCGCTTGACGCTGCTG | 3.01 z-score
CCGATTAACATCAAAAATGCCCCTGATGTTAATCGGGTCTTGATTCGCTTGACGCTGCTG | 6.13 z-score
CCGATTAACATCAAACGTTCCCCTGATGTTAATCGGGTCTTGATTCGCTTGACGCTGCTG | 6.33 z-score
CCGATTAACATCAGGGAAACTTATGATGTTAATCGGGTCTTGATTCGCTTGACGCTGCTG | 6.07 z-score
CCGATTAACATCAAAATACCCCTTGATGTTAATCGGGTCTTGATTCGCTTGACGCTGCTG | 6.34 z-score
CCGATTAACATCAGGGGGGGAACTGATGTTAATCGGGTCTTGATTCGCTTGACGCTGCTG | 6.12 z-score
